# Target: CCDC124
# Assay: pooled miR-30 sensor sort-seq; sequence = guide strand
# Conditions: shRNA
# Also: reference of the scale not given here.
row,Sequence,sensor-assay potency score (higher = more potent)
1,TCGTCGTCCTTCCAGTAGGCAT,-1.51
2,TTCTCTTGTTTGAGCCGCGGCA,-0.945
3,TTCTGCTTCTTGGCATCAGCGG,-0.999

# Target: CCDC136
# Assay: as above
# Conditions: shRNA
row,Sequence,sensor-assay potency score (higher = more potent)
1,TTGCGGAATCCTCTGCTGCTTG,-0.962
2,TTACAAGGAACTCAGGTTCTTA,-0.441
3,TAACAGGGAAATCTCCTCCCGT,-0.529
4,TTTCTGAAGTCTGAGACTCTGC,-0.127
5,TTTCTCATGCTCTAACAGGGAA,-0.6
6,TAGAGAACGCAGCTCACCTTGG,-0.542
7,TTCTATTTCCTTAAGTTCGCTT,0.0212
8,TTGTTGACTGACAGAGAGCCAA,-0.719
9,TTCCTGACACTTGTTCTTCATG,-1.21
10,TTCATTTCCATTTCTGCACGGA,-0.0377
11,TTCAAGTTCATTCTGCATCCGG,0.279
12,TTAAGTTCGCTTTCTTTCTCAT,-0.0696

# Target: CCDC19
# Assay: as above
# Conditions: shRNA
row,Sequence,sensor-assay potency score (higher = more potent)
1,TTTCCTCTTGATCTCATCGATG,-0.984
2,TTTGATTCGCTCAAACTCCTCA,0.0568
3,TTAGCATTGAGGATAATCTTGC,0.12
4,TTGGATCTGCTGCTTCTCCAGG,-1.06
5,TTCTTTTTGGATCTGCTGCTTC,-0.755
6,TTTTCCTCTTGATCTCATCGAT,0.115
7,TTGAGGATAATCTTGCTCATGT,-0.0129
8,TTGAAGGGTATGCTTATCTCGG,-0.289
9,TTCAATGCAGTACTTCTCGGGA,-0.758
10,TTCTGCGCCACTCTCTGTCTGC,-0.303
11,TTCTGTTTCATGATCTTCTTTC,-0.0443

# Target: CCDC47
# Assay: as above
# Conditions: shRNA
row,Sequence,sensor-assay potency score (higher = more potent)
1,TTGCCTTCTCTGTTGAGTCGGA,-0.0399
2,TTCTAGATAATAACTCTCCCAG,-0.381
3,TTAAATGTAAACAACAGTGTCC,0.382
4,TTCAGTAACAGAGTCTTCCATG,-0.75
5,TTTTGCTAGAAGAAGTATCTGG,0.452
6,TAAGTCTTGTCTCTTGAGGAAC,-1.49
7,TTGCACTTGATCACTCACTGGC,0.924
8,TGCAGGAACATCAACAATCGTT,-0.762
9,TTCTCTGTTGAGTCGGAACTTT,-0.845
10,TAAAGTAAAGTTGCTCTCCAAA,-1.24
11,TTTCATTTGCTTCTTTTCCAAC,-1.25
12,TTTGCTAGAAGAAGTATCTGGT,0.978
